Results: the antibiotic and cytotoxicity screens of Wong et al. (2023)
In all, about 39,000 compounds went through this assay and about 3,300 (8.5%) were called active. What follows is part of a selection rich in actives, with near analogues and random picks from the rest.

test system: HepG2; assay: cytotoxicity call (relative viability < 0.9); settings: 10 µM

Q: For CN(C)C1C(O)=C(C(N)=O)C(=O)C2(O)C(O)=C3C(=O)c4c(O)cccc4C(C)(O)C3C(O)C12.Cl (stereo not drawn), which cytotoxicity call is on record?
A: inactive

Q: C/C=C/c1cnc2c(c1)C(=O)N([C@@H](C)CO)C[C@H](C)[C@@H](CN(C)S(=O)(=O)c1ccc(OC)cc1)O2 was tested. Which cytotoxicity call did it give?
A: inactive

Q: Which cytotoxicity call does the source give for Nc1ccn[nH]1 here?
A: inactive

Q: Which cytotoxicity call does the source give for CC1(C)CCC(CN2CCN(c3ccc(C(=O)NS(=O)(=O)c4ccc(NCC5CCOCC5)c([N+](=O)[O-])c4)c(Oc4cnc5[nH]ccc5c4)c3)CC2)=C(c2ccc(Cl)cc2)C1 here?
A: inactive

Q: COc1ccc(NC(=O)N(C)C[C@@H]2OCc3ccccc3-c3c(n(C)c4ccccc34)C(=O)N([C@H](C)CO)C[C@@H]2C)c(OC)c1 was tested. Which cytotoxicity call did it give?
A: inactive

Q: For C[C@H]1CN([C@@H](C)CO)C(=O)c2cccc(NS(=O)(=O)c3ccc(F)cc3)c2O[C@@H]1CN(C)C(=O)Nc1ccc(C(F)(F)F)cc1, which cytotoxicity call is on record?
A: inactive

Q: For COc1ccc(NC(=O)Nc2ccc3c(c2)C(=O)N([C@H](C)CO)C[C@H](C)[C@@H](CN(C)Cc2ccc(C(F)(F)F)cc2)OCCCC[C@@H](C)O3)cc1, which cytotoxicity call is on record?
A: inactive

Q: How did the cytotoxicity call turn out when C[C@H](CO)N1C[C@H](C)[C@@H](CN(C)Cc2ccc(Cl)c(Cl)c2)OCCCC[C@H](C)Oc2ccc(NS(=O)(=O)c3ccccc3)cc2C1=O was run?
A: active

Q: C[C@@H]1CN([C@@H](C)CO)C(=O)Cc2cc(NC(=O)CCCCCC(=O)Nc3ccccc3N)ccc2O[C@H]1CN(C)Cc1ccc(C(F)(F)F)cc1 was tested. Which cytotoxicity call did it give?
A: inactive

Q: For C[C@@H]1CCCCO[C@@H](CN(C)Cc2ccc(Cl)c(Cl)c2)[C@@H](C)CN([C@H](C)CO)C(=O)c2cc(NC(=O)Nc3ccc4c(c3)OCO4)ccc2O1, which cytotoxicity call is on record?
A: inactive

Q: Which cytotoxicity call does the source give for CC(C)NC(=O)N(C)C[C@H]1OCCCC[C@H](C)Oc2ccc(NC(=O)Nc3cccc4ccccc34)cc2C(=O)N([C@H](C)CO)C[C@@H]1C here?
A: inactive

Q: How did the cytotoxicity call turn out when CC1CCC(NC(=O)N(CCCl)[NH2+][O-])CC1 (stereo not drawn) was run?
A: inactive

Q: Which cytotoxicity call does the source give for COc1ccccc1C#Cc1cnc2c(c1)C(=O)N([C@@H](C)CO)C[C@@H](C)[C@H](CN(C)S(=O)(=O)c1cn(C)cn1)O2 here?
A: active

Q: C[C@@H]1CN([C@@H](C)CO)C(=O)Cc2cc(NC(=O)Nc3cccc4ccccc34)ccc2O[C@H]1CN(C)Cc1ccc(-c2ccccc2)cc1 was tested. Which cytotoxicity call did it give?
A: inactive

Q: How did the cytotoxicity call turn out when C[C@H](CO)N1C[C@H](C)[C@H](CN(C)Cc2ccc(Cl)c(Cl)c2)Oc2ccc(NC(=O)Nc3ccc4c(c3)OCO4)cc2CC1=O was run?
A: active

Q: With C[C@H](CO)N1C[C@H](C)[C@@H](CN(C)Cc2ccc(-c3ccccc3)cc2)Oc2ccc(NC(=O)Nc3cccc4ccccc34)cc2CC1=O as the molecule, how does the cytotoxicity call read?
A: inactive

Q: Which cytotoxicity call does the source give for COc1ccc(S(=O)(=O)N(C)C[C@@H]2Oc3c(NC(=O)Nc4cccc5ccccc45)cccc3C(=O)N([C@@H](C)CO)C[C@H]2C)cc1OC here?
A: inactive

Q: How did the cytotoxicity call turn out when C[C@H]1CCCCO[C@@H](CN(C)C)[C@@H](C)CN([C@@H](C)CO)C(=O)c2cc(NC(=O)Nc3ccc(C(F)(F)F)cc3)ccc2O1 was run?
A: active

Q: With C[C@H](CO)N1C[C@H](C)[C@H](CN(C)Cc2ccc(C(=O)O)cc2)Oc2ccc(NS(C)(=O)=O)cc2C1=O as the molecule, how does the cytotoxicity call read?
A: inactive

Q: For C[C@@H]1CCCCO[C@@H](CN(C)C(=O)C2CCCCC2)[C@H](C)CN([C@@H](C)CO)C(=O)c2cc(NS(=O)(=O)c3ccccc3)ccc2O1, which cytotoxicity call is on record?
A: active

Q: For C[C@@H]1CN([C@H](C)CO)C(=O)c2cc(NS(C)(=O)=O)ccc2O[C@@H](C)CCCCO[C@H]1CN(C)Cc1ccc(Cl)c(Cl)c1, which cytotoxicity call is on record?
A: active

Q: How did the cytotoxicity call turn out when C[C@H]1CN([C@@H](C)CO)C(=O)c2cc(C#CCc3ccccc3)cnc2O[C@@H]1CN(C)C(=O)C1CCOCC1 was run?
A: inactive

Q: Which cytotoxicity call does the source give for O=C1O[C@@H](c2ccccc2)[C@@H](c2ccccc2)N2[C@@H](c3ccccc3OCCO)[C@]3(C(=O)Nc4ccc(C#CC5(O)CCCCCC5)cc43)[C@@H](C(=O)N3CCCCCCC3)[C@H]12 here?
A: inactive

Q: For COc1ccc(S(=O)(=O)Nc2ccc3c(c2)C(=O)N([C@@H](C)CO)C[C@H](C)[C@@H](CN(C)Cc2ccccc2)OCCCC[C@H](C)O3)cc1, which cytotoxicity call is on record?
A: inactive

Q: Cn1cc(S(=O)(=O)Nc2ccc3c(c2)OCCO3)c(=O)n(C)c1=O was tested. Which cytotoxicity call did it give?
A: inactive

Q: CCS(=O)(=O)Nc1ccc2c(c1)C(=O)N(C)C[C@@H](OC)[C@@H](C)CN(Cc1ccccn1)[C@H](C)CO2 was tested. Which cytotoxicity call did it give?
A: inactive

Q: Which cytotoxicity call does the source give for COc1ccc(S(=O)(=O)N(C)C[C@H]2Oc3ccc(NC(=O)NC(C)C)cc3C(=O)N([C@@H](C)CO)C[C@@H]2C)cc1 here?
A: inactive

Q: Which cytotoxicity call does the source give for O=C(C[C@@H]1C[C@@H]2c3cc(NC(=O)C4CCOCC4)ccc3O[C@@H]2[C@H](CO)O1)NCc1cc(F)ccc1F here?
A: inactive

Q: Which cytotoxicity call does the source give for COc1cccc(CN(C)C[C@H]2OCc3ccccc3-c3c(n(C)c4ccccc34)C(=O)N([C@@H](C)CO)C[C@H]2C)c1 here?
A: active

Q: Which cytotoxicity call does the source give for CN(CCO)c1ccccn1 here?
A: inactive

Q: C[C@@H]1CCCCO[C@H](CN(C)Cc2ccc(C(F)(F)F)cc2)[C@@H](C)CN([C@@H](C)CO)C(=O)c2cc(NC(=O)CCCN(C)C)ccc2O1 was tested. Which cytotoxicity call did it give?
A: active

Q: Which cytotoxicity call does the source give for C[C@@H]1CCCCO[C@H](CN(C)S(=O)(=O)c2cccs2)[C@H](C)CN([C@H](C)CO)C(=O)c2cc(NC(=O)Nc3ccc(F)cc3)ccc2O1 here?
A: active

Q: How did the cytotoxicity call turn out when Cc1ccc(S(=O)(=O)Nc2cccc3c2O[C@@H](CN(C)S(=O)(=O)c2ccc(F)cc2)[C@H](C)CN([C@H](C)CO)C3=O)cc1 was run?
A: inactive

Q: How did the cytotoxicity call turn out when COc1cc(OC)nc([C@@H](NC(=O)C2CCN(Cc3ccc(Oc4ccccc4)cc3)CC2)c2ccccc2C)n1 was run?
A: active

Q: COc1ccc(S(=O)(=O)N2C[C@@H](O)COC[C@@H]3O[C@@H](CC(=O)NCc4ccc(Cl)c(Cl)c4)CC[C@H]32)cc1 was tested. Which cytotoxicity call did it give?
A: active

Q: Which cytotoxicity call does the source give for CO[C@@H]1CN(C)C(=O)c2cc(NC(=O)Nc3cccc(Cl)c3)ccc2OC[C@@H](C)N(C(=O)Nc2c(C)noc2C)C[C@@H]1C here?
A: inactive

Q: With C[C@@H]1CCCCO[C@H](CN(C)Cc2ccc(Cl)c(Cl)c2)[C@H](C)CN([C@@H](C)CO)C(=O)c2cc(NC(=O)NC3CCCCC3)ccc2O1 as the molecule, how does the cytotoxicity call read?
A: inactive

Q: Cn1c(=O)c2[nH]c(-[n+]3ccc(C(=O)O)cc3)nc2n(C)c1=O was tested. Which cytotoxicity call did it give?
A: active

Q: With O=c1oc2ccccc2c(O)c1Cc1c(O)c2ccccc2oc1=O as the molecule, how does the cytotoxicity call read?
A: inactive

Q: How did the cytotoxicity call turn out when C[C@H]1CN([C@@H](C)CO)C(=O)c2cc(NS(=O)(=O)c3ccccc3)ccc2O[C@@H]1CN(C)Cc1ccncc1 was run?
A: inactive

Q: For CC(NCCC(c1ccccc1)c1ccccc1)c1ccccc1.Cl (stereo not drawn), which cytotoxicity call is on record?
A: active

Q: Which cytotoxicity call does the source give for Cn1nc(C(=O)O)c2ccccc2c1=O here?
A: inactive

Q: With COc1cc(NC(=O)c2cccc(-n3cc(NC(=O)Nc4cccc(C)c4)cn3)c2)cc(OC)c1OC as the molecule, how does the cytotoxicity call read?
A: active

Q: Which cytotoxicity call does the source give for O=C(C[C@@H]1CC[C@H]2[C@@H](COC[C@@H](O)CN2S(=O)(=O)c2ccc(Cl)cc2)O1)N[C@@H]1CCN(Cc2ccccc2)C1 here?
A: inactive

Q: For C[C@@H]1CN([C@H](C)CO)S(=O)(=O)c2ccc(-c3cncnc3)cc2O[C@@H]1CN(C)C(=O)c1cccc(F)c1, which cytotoxicity call is on record?
A: inactive

Q: How did the cytotoxicity call turn out when C[C@H](CO)N1C[C@H](C)[C@@H](CN(C)S(=O)(=O)c2ccc(F)cc2)OCCCC[C@H](C)Oc2ccc(NS(=O)(=O)c3ccc(Cl)cc3)cc2C1=O was run?
A: inactive

Q: Which cytotoxicity call does the source give for O=C(C[C@@H]1C[C@H]2c3cc(NS(=O)(=O)c4ccc(F)cc4)ccc3O[C@H]2[C@H](CO)O1)NC1CCCCC1 here?
A: inactive

Q: With COc1cc([C@H]2OC[C@](O)(Cc3ccc(O[C@@H]4O[C@H](CO)[C@@H](O)[C@H](O)[C@H]4O)c(OC)c3)[C@@H]2CO)ccc1O as the molecule, how does the cytotoxicity call read?
A: inactive

Q: CCCOc1cc(N)ccc1C(=O)OCCN(CC)CC.Cl was tested. Which cytotoxicity call did it give?
A: inactive

Q: With CCCN(C)C[C@@H]1Oc2cc(C#Cc3cccc(OC)c3)ccc2S(=O)(=O)N([C@H](C)CO)C[C@@H]1C as the molecule, how does the cytotoxicity call read?
A: inactive

Q: With C[C@H]1CCCCO[C@H](CN(C)C(=O)NC2CCCCC2)[C@@H](C)CN([C@@H](C)CO)C(=O)c2cc(NC(=O)Nc3ccc(C(F)(F)F)cc3)ccc2O1 as the molecule, how does the cytotoxicity call read?
A: active

Q: Which cytotoxicity call does the source give for CC(C)NC(=O)Nc1ccc2c(c1)C(=O)N([C@H](C)CO)C[C@@H](C)[C@H](CN(C)S(=O)(=O)c1cccs1)O2 here?
A: inactive

Q: With C[C@H]1CN([C@@H](C)CO)C(=O)c2cc(Br)cnc2O[C@H]1CN(C)S(=O)(=O)c1ccccc1 as the molecule, how does the cytotoxicity call read?
A: inactive

Q: Which cytotoxicity call does the source give for C[C@H]1CN([C@@H](C)CO)C(=O)c2cc(-c3ccc(F)cc3)cnc2O[C@H]1CN(C)C(=O)Cc1ccccn1 here?
A: inactive

Q: Which cytotoxicity call does the source give for C=CC(C1=CC(=O)C(OC)=CC1=O)c1ccc(OC)cc1 (stereo not drawn) here?
A: active

Q: With C[C@H](CO)N1C[C@H](C)[C@H](CN(C)C(=O)NC2CCCCC2)OCCCC[C@H](C)Oc2ccc(NC(=O)c3ccncc3)cc2C1=O as the molecule, how does the cytotoxicity call read?
A: inactive

Q: How did the cytotoxicity call turn out when CN1C(=O)c2cc(NC(=O)Cc3cccs3)ccc2OC[C@H]2O[C@H](CC(=O)NCc3ccc(-c4ccccc4)cc3)CC[C@@H]21 was run?
A: inactive

Q: How did the cytotoxicity call turn out when C[C@@H]1CN([C@@H](C)CO)C(=O)c2cc(NC(=O)C3CCCCC3)ccc2O[C@@H](C)CCCCO[C@@H]1CN(C)Cc1ccc(Cl)c(Cl)c1 was run?
A: inactive

Q: How did the cytotoxicity call turn out when Cc1ccc(S(=O)(=O)N(C)C[C@H]2Oc3ccc(NS(=O)(=O)c4cccs4)cc3C(=O)N([C@H](C)CO)C[C@@H]2C)cc1 was run?
A: inactive

Q: For C[C@@H]1CN([C@@H](C)CO)C(=O)c2cc(NC(=O)Nc3cccc4ccccc34)ccc2O[C@@H]1CN(C)CC1CCCCC1, which cytotoxicity call is on record?
A: inactive

Q: C[C@H]1CN([C@@H](C)CO)C(=O)Cc2cc(NC(=O)Nc3ccccc3)ccc2O[C@@H]1CN(C)Cc1ccc(Cl)c(Cl)c1 was tested. Which cytotoxicity call did it give?
A: active

Q: Which cytotoxicity call does the source give for C[C@@H]1CCCCO[C@@H](CN(C)C)[C@H](C)CN([C@H](C)CO)C(=O)c2cc(NC(=O)CCCCCC(=O)Nc3ccccc3N)ccc2O1 here?
A: inactive

Q: For O=C(C[C@@H]1C[C@@H]2c3cc(NS(=O)(=O)c4ccc(F)cc4)ccc3O[C@@H]2[C@H](CO)O1)N1CCCCC1, which cytotoxicity call is on record?
A: inactive
